# This is a sample that favours compounds with a hit; in the whole collection about 3.6% have one here.
# Mtb hypoxia rep = inhibitors of hypoxia-regulated fluorescent reporter in Mycobacterium tuberculosis | M. tuberculosis hypoxia-regulated fluorescent reporter, fluorescence | fluorescence inhibition, % (no concentration beside the values) | 0.1% of 300,000 active | AID 1159583; in the data active = fluorescence inhibition mostly above about 23%, no sharp cut-off; inactive = mostly below about 17%
# GDH-TPI counter-1 = counter-screen for M. tuberculosis FBA inhibitors: GDH-TPI coupled enzymes; inhibition, % at 4.8 µM; 1.2% of 360,000 active; GDH-TPI coupled enzyme counterscreen, NADH absorbance; AID 588335; in the data active = inhibition above about 30%;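 note: 0% = DMSO wells and 100% = wells lacking the enzyme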
# Mtb bLac sens = beta-lactam sensitization of Mtb H37Rv; M. tuberculosis H37Rv growth with meropenem, percent inhibition; inhibition, % at 25 µM; 0.27% of 330,000 active; call rule not given here;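 note: growth measured after seven days incubation then overnight dye step; 0% = bacteria only wells and 100% = bacteria with antibiotic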
# FBA Mtb inh = Mtb fructose-bisphosphate aldolase inhibition; inhibition, % at 1 µM; purified M. tuberculosis FBA, fluorescence read-out; P9WQA3; 2.3% of 360,000 active;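 note: 0% = vehicle and 100% = reference inhibitor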
# Target sequence (P9WQA3 whole entry, looked up): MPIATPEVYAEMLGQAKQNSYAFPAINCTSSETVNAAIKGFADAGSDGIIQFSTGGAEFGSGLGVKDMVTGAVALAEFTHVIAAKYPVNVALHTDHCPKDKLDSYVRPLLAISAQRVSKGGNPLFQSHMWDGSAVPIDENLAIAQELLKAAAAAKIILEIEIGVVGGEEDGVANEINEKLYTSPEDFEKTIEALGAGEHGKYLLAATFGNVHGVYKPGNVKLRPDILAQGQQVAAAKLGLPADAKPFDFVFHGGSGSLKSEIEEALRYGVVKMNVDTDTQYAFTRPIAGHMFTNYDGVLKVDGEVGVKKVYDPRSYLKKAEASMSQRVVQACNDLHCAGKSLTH
# DUSP3 inh = DUSP3 (human) phosphatase inhibition. AID 1654. P51452. 0.52% of 290,000 active. recombinant VHR phosphatase, pNPP absorbance. inhibition, % at 13.3 µM; in the data active = inhibition above about 50%
# Mtb FBA inh conf = confirmation of M. tuberculosis fructose-bisphosphate aldolase inhibitors; shares compounds with FBA Mtb inh; purified M. tuberculosis FBA, fluorescence read-out; inhibition, % at 1 µM; 78% of 5,600 active; AID 651616;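 note: 0% = vehicle wells and 100% = reference inhibitor wells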
# GDH-TPI counter-2 = GDH-TPI inhibition counter-screen for FBA inhibitors; shares compounds with FBA Mtb inh; GDH-TPI coupled enzyme counterscreen, fluorescence; inhibition, % at 1 µM; 81% of 5,600 active; AID 652141; in the data active = inhibition above about 10%
# GDH-TPI dose = GDH-TPI dose response counter-screen for Mtb FBA; IC50, µM; 79% of 170 active; shares compounds with FBA Mtb inh; GDH-TPI coupled enzyme assay, fluorescence, artifact counterscreen; call rule not given here
# The depositor's hits bear a star; nt = no result given; + = active, no number. Cut-off read from the data, not from the text of the source, unless noted: active = inhibition above about 27%; inactive = the rest.
SMILES,Mtb hypoxia rep,GDH-TPI counter-1,Mtb bLac sens,FBA Mtb inh,DUSP3 inh,Mtb FBA inh conf,GDH-TPI counter-2,others
CCOC(=O)CNC(=O)c1cc2c(=O)[nH]c3ccc(C)cc3c2s1,-9,12,7,32*,-3,118*,97*,
CC(C)(C)NC(=O)C=Cc1ccc(C(F)(F)F)cc1,-1,nt,nt,nt,nt,nt,nt,
COc1ccc(/C=N/NC(=O)c2ccc(NC(C)=O)cc2)cc1COc1ccc(F)cc1F,nt,15,-3,30*,23,75*,59*,
S=C(c1ccc(-c2ccc(Br)cc2)o1)N1CCOCC1,0,18,-4,-3,18,nt,nt,
CC1(C)CC(=O)c2cc(OCC(=O)NCc3cccnc3)ccc2O1,6,-1,-8,62*,29,-3,-6,
COC(=O)C1=CN(Cc2ccc(OC)c(OC)c2)C=C(C(=O)OC)C1c1ccc(O)cc1,-3,9,-1,64*,-4,+,+,
Cc1ccc(-c2nc3ccccc3nc2NN)cc1,nt,9,-8,31*,13,14,9,GDH-TPI dose=>10
COc1cc(C=Nn2nnnc2N)ccc1OCC#N,3,nt,nt,nt,nt,nt,nt,
CC(=NOC(=O)c1ccc(Br)cc1)c1ccccn1,11,nt,nt,nt,nt,nt,nt,
COc1cccc2[nH]c3c(Cl)ncnc3c12,11,11,-13,41*,7,163*,144*,
Nc1ccc2c(c1)nnn2-c1ccccc1,5,-7,97,31*,9,190*,152*,
COc1ccc(C2CC(c3ccccc3)=NN2C(=O)COC(=O)c2cccc(O)c2)cc1 (stereo unspecified),4,3,3,-3,nt,nt,nt,
Cc1cc(=O)n2[nH]cc(C(=O)O)c2n1,-4,8,-7,38*,22,178*,146*,
COC(=O)C1=CN(Cc2ccc(OC)c(OC)c2)C=C(C(=O)OC)C1c1ccccc1F,5,2,3,91*,-4,61*,47*,
CC(NC(=O)c1[nH]cnc1C(=O)Nc1ccon1)c1ccccc1 (stereo unspecified),-5,nt,nt,nt,nt,nt,nt,
O=C(NC1CC1)c1ccc(-c2cnc3cccnn23)cc1,nt,20,nt,+,nt,nt,nt,
O=C(NN=Cc1ccncc1)C12CC3CC(CC(C3)C1)C2,-2,nt,nt,nt,nt,nt,nt,
CCc1cc(=O)oc2cc(C)cc(OCC(=O)NC3CC3)c12,14,9,-8,65*,7,21,22*,
O=C(NCc1ccc(F)cc1)Nc1cccc([N+](=O)[O-])c1,-7,10,12,-3,27,nt,nt,
CCc1ccc2nc3nc(C)cc(C)c3c(N)c2c1,-2,-2,12,34*,17,103*,77*,
CC(C)(C)NC(=O)C1CN(Cc2cccnc2)CCN1CC(O)CC(Cc1ccccc1)C(=O)NC1c2ccccc2CC1O (stereo unspecified),6,nt,nt,nt,nt,nt,nt,
O=C1NC(=O)c2cc(NC(=O)C3CCCO3)ccc21 (stereo unspecified),2,6,2,38*,30,11,0,GDH-TPI dose=4.2*
Cc1onc(-c2ccccc2)c1C(=O)N/N=C/c1ccc([N+](=O)[O-])c(O)c1,nt,19,10,-4,-19,nt,nt,
C=CCNC(=O)CSc1n[nH]c(-c2cc(Cl)ccc2OC)n1,18,-1,8,0,32,nt,nt,
CCN(CC)C(=O)[C@H]1C[C@H](CC(=O)NCC23CC4CC(CC(C4)C2)C3)C(=O)N2CCc3c([nH]c4cc(-c5ccco5)ccc34)[C@]12C,-7,-2,nt,-1,nt,nt,nt,
SMILES,Mtb hypoxia rep,GDH-TPI counter-1,Mtb bLac sens,FBA Mtb inh,DUSP3 inh,Mtb FBA inh conf,GDH-TPI counter-2,others
COC(=O)C(C)Oc1cc(C)cc2oc(=O)c3c(c12)CCC3 (stereo unspecified),6,10,4,74*,1,+,+,
Cc1cccc(NC(=O)Cn2c(/C=C/c3ccccc3)nc3ccccc32)c1,-9,8,2,32*,30,42*,34*,
c1ccc(-c2cn(CC3CCC(Cn4cc(-c5ccccn5)nn4)O3)nn2)nc1 (stereo unspecified),6,nt,nt,nt,nt,nt,nt,
Cc1cc(OCC(=O)N2CCC[C@@H]2C(=O)O)c2c(C)c(C)c(=O)oc2c1,nt,8,0,84*,9,123*,98*,
Fc1ccc(CNc2cnccn2)cc1,6,18,-3,71*,21,-3,-5,
COc1ccccc1OCC(O)Cn1nc(C)cc1C (stereo unspecified),-66,-10,3,-10,nt,nt,nt,

# Compound activity: PubChem, several laboratories
